From PubChem
D2 ag-1: human D2 receptor agonism in beta-arrestin assay; DiscoveRx PathHunter D2 beta-arrestin, luminescence, 90 min; 100% = 57 uM dopamine signal; activation, % (concentration not given with the values); 360,000 compounds, 0.084% hits; AID 624465; in the data active means activation above about 40%; inconclusive means between about 15% and that limit
Target sequence (P14416 whole entry, looked up): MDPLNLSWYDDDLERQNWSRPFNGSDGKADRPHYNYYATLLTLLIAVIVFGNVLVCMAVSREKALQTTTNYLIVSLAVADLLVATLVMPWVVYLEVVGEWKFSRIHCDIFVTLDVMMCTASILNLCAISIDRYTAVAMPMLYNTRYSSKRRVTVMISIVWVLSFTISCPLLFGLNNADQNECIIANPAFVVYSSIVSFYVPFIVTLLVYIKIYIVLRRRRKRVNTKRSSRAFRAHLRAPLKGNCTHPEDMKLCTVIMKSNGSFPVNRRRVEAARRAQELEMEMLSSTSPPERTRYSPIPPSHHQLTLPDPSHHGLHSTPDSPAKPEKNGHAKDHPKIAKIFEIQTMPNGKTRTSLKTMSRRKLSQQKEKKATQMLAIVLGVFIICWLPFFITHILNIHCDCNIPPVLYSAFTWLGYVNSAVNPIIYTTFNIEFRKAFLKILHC
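Agonist mode: compounds alone added to overnight-plated D2 PathHunter cells for 90 min at 37 C, with 57 uM final dopamine (EC100) defining full response. Beta-arrestin recruitment detected by chemiluminescent reagent, read after 1 h at ambient temperature.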
D2 PAM-1: positive allosteric modulators of human D2 dopamine receptor | AID 624464 | 360,000 compounds, 0.23% hits | potentiation, % (test concentration not listed) | DiscoveRx D2 beta-arrestin cells, luminescence, 90 min; 100% = 57 uM dopamine signal; in the data active means potentiation above about 50%; inconclusive means mostly about 30% to 49%
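PathHunter beta-arrestin assay in DiscoveRx D2 cells. Compounds were added with an EC20 of dopamine (50 nM final) for 90 min at 37 deg C. Luminescence was read 1 h after detection reagent, with 57 uM dopamine as the EC100 control.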
D2 ag-2: activates the human D2 dopamine receptor; 340,000 compounds, 0.53% hits; HEK293 T-REx D2 cells, calcium flux agonist mode; activation, % at 2 µM;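 active means activation over 3 SD above normal in the single-dose calcium agonist read, cut at about 30% in these data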
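Agonism scored from kinetic calcium signal (1 read/sec, 180 s) following compound pin transfer, after a 10 s baseline. Cells: HEK293 Trex line expressing inducible D2 receptor coupled to calcium, dye-loaded after overnight culture at 30 C.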
D2 PAM-2: D2 dopamine receptor (human) potentiation; P14416; HEK293 T-REx D2, calcium flux, EC20 dopamine potentiation; potentiation, % at 10 µM; 340,000 compounds, 0.34% hits; AID 485347;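 active means potentiation over 3 SD above the plate norm, cut at about 30% in these data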
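Primary screen. Calcium kinetics in induced HEK293 T-REx D2 cells: compound pre-addition 180 s, EC20 dopamine, 180 s more.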
D2 antagonist: D2 dopamine receptor (human) antagonism | HEK293 TREx D2 cells, calcium flux, dopamine EC80 | inhibition, % at 10 µM | 340,000 compounds, 2% hits | AID 485344; in the data active means inhibition above about 30%; inactive means below that, where a call was filed
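Calcium flux kinetic readout in an inducible HEK293 TREx D2 line plated overnight at 30 C. After 180 s compound exposure, an EC80 dopamine challenge follows with another 180 s kinetic read to detect antagonism.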
D3 ag: confirmation of human D3 dopamine receptor agonists, beta-arrestin; shares compounds with D2 ag-2; DiscoveRx D3 beta-arrestin cells, luminescence, 90 min; Potency, µM (top dose mostly 76.9 µM), usual class: activators; 2,300 compounds, 4% hits; AID 720506; further: nearly all actives have a fitted effect of over 70% in size
D2 ag-3: activates human D2 dopamine receptor in D3 counterscreen; shares compounds with D2 ag-2; AID 720507; Potency, µM (top dose mostly 76.9 µM), most hits filed as activators; DiscoveRx PathHunter D2 beta-arrestin, luminescence, 90 min; response scale: percent relative to full dopamine signal; 2,300 compounds, 5.9% hits; further: nearly all actives have a fitted effect of over 70% in size
Numbers stand for hits; - = inactive; ? = inconclusive; . = no result shown; ! = not confirmed by another sample. Hits are enriched below; roughly 2.4% of the tested compounds scored in any of these assays. Unless noted, the call rests on the fitted dose curve; in most records, active means well fitted activation curve with a large enough effect; inconclusive means small, poorly fitted or top-dose-only effect; inactive means flat fitted curve, though single readings scatter.

SMILES	D2 ag-1	D2 PAM-1	D2 ag-2	D2 PAM-2	D2 antagonist	D3 ag	D2 ag-3
COc1cccc(C(=O)Nc2cccc(C(=O)OCc3cc(=O)n4c(C)csc4n3)c2)c1	.	.	-	-	.	.	.
O=C(c1ccco1)N1CCN(Cc2cccnc2)CC1	?	-	70	-	31	?	?
Cc1ccc(CNC(=O)c2cc3c(s2)CS(=O)(=O)C3)cc1	-	-	-	-	-	.	.
Clc1nnc(NN=C2CCCC2)c2ccccc12	-	-	61	-	-	-	-
Cc1sc2nc(SCC(=O)N(C)c3ccccc3)n(C)c(=O)c2c1C	-	-	-	-	-	.	.
CCCCN(C)CCCNC(=O)Cn1ncc2c3ccccc3n(Cc3cc(C)ccc3C)c2c1=O	.	.	.	-	.	.	.
O=C1CC(c2ccccc2)NN1 (centres undefined)	-	-	-	-	-	-	-
O=C(NCCNC(=O)c1ccc(-c2cccc(Cl)c2)o1)c1cnccn1	-	-	.	.	.	.	.
COc1ccc([C@H]2CC(=O)C=C(c3cc(F)ccc3F)C2)cc1OC	-	-	-	-	-	-	-
CCS(=O)(=O)N1CCc2cc(C(=O)Nc3cc(OC)c(Cl)cc3OC)ccc21	.	.	-	-	.	.	.
CC(C)c1ccc(OCC(O)CN2CCN(c3ccccc3)CC2)cc1 (centres undefined)	?	-	54	-	78	-	?
CCOC(=O)c1ccc(N2CCN(c3cccc(Cl)c3)CC2)c(NC(=O)Nc2ccc(OC)cc2OC)c1	.	.	-	-	.	.	.
COc1ccc2nc(/N=C(\N)NC(=O)C(C)(C)C)nc(C)c2c1	-	-	-	-	35	-	-
CCOC(=O)c1c(N)n(-c2ccc(N)cc2)c2nc3ccccc3nc12	-	-	44	-	-	-	-
CCCN1CCN(CCNC(=O)Nc2ccccc2Cl)CC1	-	-	-	-	-	.	.
COc1ccc(NC(=O)c2oc3ccccc3c2NC(=O)Cc2coc3cc(C)ccc23)cc1	.	.	-	-	.	.	.
CC1(C)OC(=O)C=C[C@]2(C)[C@H]3CC[C@@]4(C)[C@H](C(=O)O)OC(=O)[C@H]5O[C@]54[C@]3(C)C(=O)C[C@@H]12	-	-	-	-	-	-	-
CC1(C)CC(=O)c2sc(NS(=O)(=O)c3ccccc3)nc2C1	-	-	-	-	-	.	.
COc1ccc(OCC(O)CN2CCN(c3ncccn3)CC2)cc1 (centres undefined)	?	-	70	-	62	?	?
CC(=O)N1CCN(C(=O)CCc2nc3ccccc3c(=O)[nH]2)CC1	-	-	.	.	.	.	.
Nc1ccc(C(=O)c2cccs2)cc1[N+](=O)[O-]	-	-	-	-	-	-	-
Cc1ccc(S(=O)(=O)c2nnn3c2nc(N2CCN(c4ccc(F)cc4)CC2)c2cc(Cl)ccc23)cc1C	.	.	-	.	.	.	.
COc1ccc(CN2CCN(C(=O)CC(C)C)CC2)cc1	-	-	38	-	-	-	-
CN1CCC(OC(c2ccccc2)c2ccccc2)CC1	-	-	-	-	-	.	.
O=C(CC1SC(N2CCCC2)=NC1=O)Nc1ccc(C(=O)NCCOc2ccccc2F)cc1 (centres undefined)	-	-	66	-	52	?	-
O=C(c1cccc(S(=O)(=O)Nc2ccccc2Cl)c1)N1CCN(c2ccccc2O)CC1	-	-	-	-	-	-	-
Cc1sc2nc(CSCC(=O)Nc3ccc(Cl)cc3F)[nH]c(=O)c2c1C	-	-	-	-	-	-	-
COc1ccc(Oc2ncnc3sccc23)cc1	-	-	-	-	-	.	.
COc1cc(C2Nc3cccc4cccc(c34)N2)ccc1OC(C)=O	-	?	-	-	-	.	.
